Screens: PubChem BioAssay, several laboratories
An excerpt weighted towards active compounds, which were near 4.5% of everything screened.
ALR inh = inhibitors of human sulfhydryl oxidase ALR. AID 485317. P55789. 3.8% of 290,000 active. purified ALR, DTT oxidation, H2O2 HRP-luminol luminescence. inhibition, % (test concentration not listed);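 active = mean replicate inhibition above about 79%, with every replicate also reaching it, limit read from the data; inconclusive = only one of the two criteria met; inactive = mean below limit and not every replicate reaching it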
Rtt109 HAT inh = blocks Candida albicans Rtt109/Vps75 acetyltransferase activity; inhibition, % at 34.9 µM; Q5AAJ8; purified Rtt109/Vps75, ThioGlo CoA-SH fluorescence, 4 h; 0.16% of 330,000 active;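 active = inhibition of at least 50% in every replicate; inconclusive = best replicate reaches 50% inhibition but some replicates fall short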
Target sequence (Q5AAJ8 whole entry, looked up): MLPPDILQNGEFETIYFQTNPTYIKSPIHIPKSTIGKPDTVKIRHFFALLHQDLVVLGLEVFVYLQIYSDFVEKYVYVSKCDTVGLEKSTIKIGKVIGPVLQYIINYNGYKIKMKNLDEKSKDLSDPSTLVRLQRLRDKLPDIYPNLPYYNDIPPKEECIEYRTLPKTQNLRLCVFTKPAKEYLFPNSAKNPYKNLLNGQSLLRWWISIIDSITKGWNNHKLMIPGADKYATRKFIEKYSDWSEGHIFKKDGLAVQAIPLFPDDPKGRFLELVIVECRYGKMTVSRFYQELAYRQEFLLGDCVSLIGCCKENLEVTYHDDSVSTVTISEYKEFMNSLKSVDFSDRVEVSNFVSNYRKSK
Efflux pump mplx = inhibitors of Candida antifungal efflux pumps expressed in yeast; S. cerevisiae Candida pump triplex, Nile Red efflux; inhibition, % at 10 µM; 0.44% of 330,000 active; AID 485275;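 active = plate passing quality check with inhibition over a set limit, or well fluorescence over plate mean plus 4 SD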;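 note: Nile Red retained in pooled yeast measured as flow cytometry median fluorescence; higher means more Nile Red kept so more efflux inhibition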
HDAC3 inhib = human HDAC3 inhibition | 0.15% of 320,000 active | AID 2718 | inhibition, % at 8.3 µM | recombinant HDAC3, fluorogenic peptide/trypsin coupled, fluorescence; in the data active = inhibition above about 26%, passing the limit was not always enough; inconclusive = no clear call, values can overlap the other calls
GRK2 aptamer HTS = human GRK2 inhibition via aptamer displacement; P25098; bead flow cytometry, FAM-aptamer displacement from GRK2; 0.59% of 330,000 active; inhibition of aptamer binding, % at 10 µM;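 active = inhibition of aptamer binding above 40%, roughly 3 SD of noise, on plates passing a quality check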;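 note: median bead fluorescence of bound FAM aptamer so fluorescent compounds give negative values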
Rce1 inh = blocks yeast Ras-converting enzyme; Q03530; yeast membranes, quenched prenylated peptide cleavage fluorescence; calls only; 0.27% of 290,000 active;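 active = fall in fluorescence gain of 50% or more versus controls, with final raw signal at or below 3038400; inconclusive = same 50% fall but final raw signal above 3038400; inactive = fall in fluorescence gain under 50%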
Target sequence (Q03530 whole entry, looked up): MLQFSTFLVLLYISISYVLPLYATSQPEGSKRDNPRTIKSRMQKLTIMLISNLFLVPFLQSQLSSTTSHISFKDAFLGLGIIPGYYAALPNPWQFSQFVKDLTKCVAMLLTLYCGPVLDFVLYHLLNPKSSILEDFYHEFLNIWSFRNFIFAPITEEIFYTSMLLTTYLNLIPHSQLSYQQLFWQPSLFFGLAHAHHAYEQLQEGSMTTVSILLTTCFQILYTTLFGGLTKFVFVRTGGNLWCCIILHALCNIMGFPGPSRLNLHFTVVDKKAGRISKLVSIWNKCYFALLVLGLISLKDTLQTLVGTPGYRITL
GRK2 inh confirm = human GRK2 inhibition confirmation, cherry pick 1; shares compounds with GRK2 aptamer HTS; bead-bound GRK2, FAM-aptamer displacement, flow cytometry; aptamer displacement, % at 10 µM; 4% of 2,000 active;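 active = aptamer displacement above 40%, near three times the noise of non-fluorescent compounds, on plates passing quality checks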;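 note: negative values mostly reflect intrinsic compound fluorescence rather than true enhancement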
Aptamer quench SP = quenches fluorescent RNA aptamer, GRK2 hit artifact | shares compounds with GRK2 aptamer HTS | AID 504580 | Carboxyfluorescein RNA aptamer on beads, flow cytometry quenching; active compounds read low | fluorescence response (% of DMSO), % at 10 µM | 2,000 tested, under 10 active;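 active = compounds that quench the bead-bound fluorescent RNA probe, cutting fluorescence to under half of the solvent control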;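 note: counterscreen run without GRK2 so only probe quenching by compound is measured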
GRK2 confirm 2 = human GRK2 inhibition confirmation, cherry pick 2 | shares compounds with GRK2 aptamer HTS | AID 504782 | bead-bound GRK2, FAM-aptamer displacement, flow cytometry | 360 tested, under 10 active | inhibition of aptamer binding, % at 10 µM;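 active = inhibition of aptamer binding above 40%, about triple the noise seen with nonglowing compounds, on plates passing quality control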;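 note: negative values mostly come from compounds that fluoresce themselves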
FAM quench SP = counter-screen for GRK2 binding hits: quenchers of fluorescent RNA aptamer | shares compounds with GRK2 aptamer HTS | carboxyfluorescein RNA aptamer beads, flow cytometry quenching; active compounds read low | fluorescence response vs DMSO, % at 10 µM | 360 tested, under 10 active | AID 588494;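 active = response vs DMSO under 50%, meaning signal dropped by over half, treated as fluorescence quencher; inconclusive = no clear call, values can overlap the other calls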;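 note: labelled aptamer on streptavidin beads without GRK2 as a quench counter-screen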
Each line names hits and unclear results; the compound was inactive in the other large screens (follow-up assays come after a bar, where shown).

CCC(=O)Nc1cccc(-c2cc3ccccc3oc2=O)c1	GRK2 aptamer HTS 96 | GRK2 inh confirm inactive | Aptamer quench SP inactive
COc1ccccc1-n1cnnc1SCC(=O)N1CCN(S(=O)(=O)c2ccccc2)CC1	none
O=C1CCCN1CCC(=O)N1CCCC(Nc2ccc(F)c(F)c2)C1 (centres undefined)	none
CC(Sc1ccc2c(c1)OCCO2)C(=O)Nc1ccc2c(c1)OCO2 (centres undefined)	none (no result: ALR inh)
CCn1cnc2cc(NCc3ccc(Cl)cc3)ccc21	none
Cn1c(CCC(N)=O)nnc1SCC(=O)Nc1ccccc1C(=O)NC1CC1	GRK2 aptamer HTS 75 (no result: Rce1 inh) | GRK2 inh confirm inactive | Aptamer quench SP inactive
COc1ccccc1N1CCN(C(=O)c2ccc(S(=O)(=O)N3CCCCCC3)cc2)CC1	none | GRK2 inh confirm inactive | Aptamer quench SP inactive
Nc1nnnn1/N=C/c1ccccc1OCc1ccc(Cl)cc1	GRK2 aptamer HTS 74 | GRK2 inh confirm inactive | Aptamer quench SP inactive
CCOC(=O)Cn1ncn(-c2ccc(OC(F)(F)F)cc2)c1=O	none (no result: ALR inh)
CN1C=CC=C/C1=C1\SC(=S)N(CC(=O)O)C1=O	none
CCCc1cc(=O)[nH]c(SCC(=O)Nc2ccc(N3CCCCC3)cc2)n1	none (no result: Rce1 inh)
Cc1cc(/C=N/NC(N)=S)c(C)n1-c1ccc(Cl)c(Cl)c1	none (no result: Rtt109 HAT inh)
COc1ccc(CC(=O)Nc2nc(-c3ccc(F)c(F)c3)cs2)cc1	GRK2 aptamer HTS 92 | GRK2 inh confirm inactive | Aptamer quench SP inactive
c1ccc(CNC2CC3CCC2C3)cc1 (centres undefined)	none (no result: ALR inh, Efflux pump mplx, HDAC3 inhib, GRK2 aptamer HTS, Rce1 inh)
Cn1c(Sc2ccc(C(=O)O)cc2[N+](=O)[O-])nnc1-c1ccccc1	none
O=c1[nH]nc(Cc2ccc([N+](=O)[O-])cc2)c2ccccc12	GRK2 aptamer HTS 86 | GRK2 inh confirm inactive | Aptamer quench SP inactive
CCCCN(C)C(=O)c1cc2c(Cl)nc3ccccc3c2s1	GRK2 aptamer HTS 49 | GRK2 inh confirm inactive | Aptamer quench SP inactive
COc1cc(C2C(C#N)=C(N)Oc3c2ccc2ccccc32)ccc1OCC(=O)Nc1ccc(C)cc1 (centres undefined)	none | GRK2 inh confirm inactive | Aptamer quench SP inactive
CCCCC(=O)Nc1nnc(CCc2ccccc2)s1	GRK2 aptamer HTS 99 | GRK2 inh confirm inactive | Aptamer quench SP inactive
O=C(CCS(=O)(=O)c1ccc(Br)cc1)Nc1ccccn1	none | GRK2 inh confirm inactive | Aptamer quench SP inactive
CCN(C(=O)COC(=O)c1ccc(-n2c(C)ccc2C)cc1)c1c(N)n(Cc2ccccc2)c(=O)[nH]c1=O	none (no result: ALR inh, Efflux pump mplx, HDAC3 inhib, GRK2 aptamer HTS, Rce1 inh)
COc1ccc(CN2C(=O)C(CC(C)C)Nc3ncnc(N4CCOCC4)c32)cc1 (centres undefined)	GRK2 aptamer HTS 97 | GRK2 inh confirm inactive | Aptamer quench SP inactive
Cc1ccc(S(=O)(=O)Nc2nc(C)c(C(=O)NN)s2)cc1	none
CC(CC(=O)OCC(=O)Nc1ccc2[nH]c(=O)[nH]c2c1)c1ccccc1 (centres undefined)	none (no result: Rce1 inh)
O=C(NCc1ccccn1)C1COc2ccccc2O1 (centres undefined)	GRK2 aptamer HTS 90 | GRK2 inh confirm inactive | Aptamer quench SP inactive
CCOc1ccc(NC(=O)CCC(=O)NNC(=O)Nc2ccc(Cl)cc2)cc1	none
CCn1c(=S)sc2c(=O)n(CC(=O)Nc3ccccc3C(F)(F)F)c(C)nc21	GRK2 aptamer HTS 59 | GRK2 inh confirm inactive | Aptamer quench SP inactive
Cc1ccc(NC(=O)C(=O)NCCCN2CC(C(=O)O)CC2=O)cc1 (centres undefined)	none
O=C(CCSCCC(=O)N1CCCC1)N1CCCC1	GRK2 aptamer HTS 45 | GRK2 inh confirm inactive | Aptamer quench SP inactive
COc1cccc(CCNC(=O)CC2C(=O)NCCN2Cc2ccc(C)o2)c1 (centres undefined)	none
COc1ccc(/C=C/CN2CCN(CCc3ccccc3)C(CCO)C2)cc1 (centres undefined)	GRK2 aptamer HTS 90 | GRK2 inh confirm inactive | Aptamer quench SP inactive
CC(C)Oc1ccc(C(=O)OCC(=O)c2ccc[nH]2)cc1	none (no result: ALR inh, Rce1 inh)
O=C(c1ccc2c(=O)n(CCc3ccccc3)c(=O)[nH]c2c1)N1CCN(c2ccccc2)CC1	GRK2 aptamer HTS 88 | GRK2 inh confirm inactive | Aptamer quench SP inactive
O=C(Nc1cccc(Cn2cccn2)c1)c1cc2c(s1)CCCC2	GRK2 aptamer HTS 94 | GRK2 inh confirm inactive | Aptamer quench SP inactive
CCOc1ccccc1NC(=O)C(CC)Sc1nc2ccsc2c(=O)n1CCC(=O)O (centres undefined)	none
O=C(C[C@@H]1C/C=C\C[C@@H](Cc2ccc(F)cc2)C(=O)OCCNC1=O)N[C@H](CO)Cc1ccccc1	none (no result: Rce1 inh)
CCOC(=O)C(NC(=O)CC)(Nc1ccc(S(N)(=O)=O)cc1)C(F)(F)F (centres undefined)	none
COc1ccc(OC)c(S(=O)(=O)N2CCN(c3ncccn3)CC2)c1	none
COc1ccccc1C(=O)NCC(=O)OCC(=O)Nc1ccc2[nH]c(=O)[nH]c2c1	none
CC(C)NC[C@H](O)COc1cccc2ccccc12	none | GRK2 inh confirm inactive | Aptamer quench SP inactive
CC(=O)c1c(C)[nH]c(C(=O)NCC2CCCCC2)c1C	none
Cc1ccc(NC(=O)CNC(=O)C2CCCCC2)nc1	GRK2 aptamer HTS 63 (no result: ALR inh) | GRK2 inh confirm inactive | Aptamer quench SP inactive
CC(C)c1ccc(NC(=O)COC(=O)c2nn(C)c(=O)c3ccccc23)cc1	none (no result: Rce1 inh)
O=C(CSc1nncs1)N1CCN(C(=O)c2ccco2)CC1	GRK2 aptamer HTS 81 | GRK2 inh confirm inactive | Aptamer quench SP inactive
CC[C@]12c3[nH]c4ccccc4c3CCN1C(=O)C(CC(=O)NCCCN(C)C)C[C@@H]2C(=O)N1CCN(C(=O)c2ccco2)CC1 (some centres undefined)	none (no result: Rce1 inh)
CN(C)C1(CNC(=S)Nc2ccccc2C(F)(F)F)CCCCC1	none (no result: ALR inh)
CCN(CC)C(=O)COc1ccc2oc(-c3ccco3)cc(=O)c2c1	GRK2 aptamer HTS 62 (no result: ALR inh) | GRK2 inh confirm inactive | Aptamer quench SP inactive
Cc1nc2cc(CO)ccc2n1C	none
CC(=O)c1cccc(NC(=O)c2cnn(-c3ccccc3)c2C)c1	none | GRK2 inh confirm inactive | Aptamer quench SP inactive
O=C1CCCCN1CCC(=O)N1CCCC(Nc2ccccc2)C1 (centres undefined)	none
COc1cc(C=C2C(=O)c3ccccc3C2=O)cc(OC)c1	none (no result: ALR inh)
O=C(CCS(=O)(=O)c1ccccc1)Nc1nncs1	GRK2 aptamer HTS 54 | GRK2 inh confirm inactive | Aptamer quench SP inactive
CN(Cc1ccccc1)C(=O)COC(=O)CCC(=O)c1ccc(F)cc1	none (no result: Rce1 inh) | GRK2 inh confirm inactive | Aptamer quench SP inactive
CCOCCc1nnc(NC(=O)CCS(=O)(=O)c2ccccc2)s1	none (no result: Rce1 inh) | GRK2 inh confirm inactive | Aptamer quench SP inactive
